Assay in all cases: log2 ratio of Biotin-Ahx-Ub-VS probe labelling (fragment/DMSO); higher = less target engagement (more negative = stronger competition), active = hit call of the paper (q ≤ 0.05, log2 ratio ≤ -1)
Common to all, as to conditions: compound concentration: 200 uM; treatment time: 3 h

Assay [1] deals with T1, USP19 (UniProt O94966).
T1 sequence (whole entry): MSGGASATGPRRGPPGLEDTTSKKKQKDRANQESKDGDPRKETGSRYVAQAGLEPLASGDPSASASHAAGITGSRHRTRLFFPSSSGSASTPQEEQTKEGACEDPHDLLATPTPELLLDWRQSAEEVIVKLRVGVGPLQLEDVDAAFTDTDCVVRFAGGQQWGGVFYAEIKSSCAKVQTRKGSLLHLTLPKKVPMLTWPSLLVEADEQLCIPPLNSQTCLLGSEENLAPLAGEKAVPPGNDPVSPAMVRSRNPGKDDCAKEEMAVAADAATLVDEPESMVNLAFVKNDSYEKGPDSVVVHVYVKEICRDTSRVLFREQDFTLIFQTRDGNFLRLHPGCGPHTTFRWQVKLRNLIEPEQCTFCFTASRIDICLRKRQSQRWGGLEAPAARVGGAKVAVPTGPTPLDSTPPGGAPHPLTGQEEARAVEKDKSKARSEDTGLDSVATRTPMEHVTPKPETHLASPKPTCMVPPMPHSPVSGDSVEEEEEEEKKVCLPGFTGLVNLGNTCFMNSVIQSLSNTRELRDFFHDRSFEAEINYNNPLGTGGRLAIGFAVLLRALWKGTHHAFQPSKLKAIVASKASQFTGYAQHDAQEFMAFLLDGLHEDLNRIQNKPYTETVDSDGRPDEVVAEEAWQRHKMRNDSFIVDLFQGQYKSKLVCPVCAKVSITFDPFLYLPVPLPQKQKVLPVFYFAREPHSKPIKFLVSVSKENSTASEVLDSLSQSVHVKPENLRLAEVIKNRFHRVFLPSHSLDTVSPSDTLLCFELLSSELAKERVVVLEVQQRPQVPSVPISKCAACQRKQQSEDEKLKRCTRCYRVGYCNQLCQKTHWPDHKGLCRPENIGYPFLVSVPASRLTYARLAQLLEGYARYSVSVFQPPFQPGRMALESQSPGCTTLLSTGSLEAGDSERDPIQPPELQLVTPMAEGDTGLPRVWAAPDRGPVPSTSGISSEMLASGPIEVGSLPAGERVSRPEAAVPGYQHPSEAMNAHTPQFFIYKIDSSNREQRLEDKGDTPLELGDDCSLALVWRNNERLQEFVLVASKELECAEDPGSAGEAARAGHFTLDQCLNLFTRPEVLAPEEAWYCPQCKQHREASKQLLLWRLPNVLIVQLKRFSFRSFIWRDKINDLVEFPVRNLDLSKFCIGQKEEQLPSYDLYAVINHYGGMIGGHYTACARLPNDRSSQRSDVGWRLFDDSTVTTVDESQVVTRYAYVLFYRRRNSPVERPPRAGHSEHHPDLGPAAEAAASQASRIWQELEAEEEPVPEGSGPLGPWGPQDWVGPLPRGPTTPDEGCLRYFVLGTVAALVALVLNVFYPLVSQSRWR
The method in brief:
(§1)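 Fragment (200 µM) or vehicle was incubated for 3 h with triplicate HEK293T lysate samples of 495 µg, which were then treated with Biotin-Ahx-Ub-VS at 0.5 µM final for 1 h. Labelled DUBs were enriched on NeutrAvidin, digested with LysC and trypsin, and analysed by diaPASEF LC-MS/MS. Values are average log2 fragment/vehicle ratios from an unpaired t-test on global-median-normalised Spectronaut label-free quantities, using proteins with ≥2 unique peptides.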

The target in assay [2] is T2, USP22 (UniProt Q9UPT9).
T2 sequence (whole entry): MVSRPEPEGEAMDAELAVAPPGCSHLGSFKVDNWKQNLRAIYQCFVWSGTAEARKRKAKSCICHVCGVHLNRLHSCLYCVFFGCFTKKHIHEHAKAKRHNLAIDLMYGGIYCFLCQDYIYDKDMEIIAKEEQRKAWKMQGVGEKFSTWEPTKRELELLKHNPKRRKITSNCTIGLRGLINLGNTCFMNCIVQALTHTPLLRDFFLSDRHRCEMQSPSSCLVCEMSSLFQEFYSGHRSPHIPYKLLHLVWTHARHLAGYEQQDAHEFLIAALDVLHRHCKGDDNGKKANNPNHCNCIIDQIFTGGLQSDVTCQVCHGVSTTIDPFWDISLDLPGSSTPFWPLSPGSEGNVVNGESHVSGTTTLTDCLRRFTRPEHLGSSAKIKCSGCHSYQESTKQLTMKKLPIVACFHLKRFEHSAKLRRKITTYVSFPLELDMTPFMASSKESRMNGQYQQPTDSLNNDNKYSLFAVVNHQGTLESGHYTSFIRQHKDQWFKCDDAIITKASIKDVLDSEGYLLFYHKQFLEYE
The method in brief: as §1

Assay [3] deals with USP24 (UniProt Q9UPU5). The gist of the method:
as §1

In assay [4] the target is T3, USP25 (UniProt Q9UHP3).
T3 sequence (whole entry): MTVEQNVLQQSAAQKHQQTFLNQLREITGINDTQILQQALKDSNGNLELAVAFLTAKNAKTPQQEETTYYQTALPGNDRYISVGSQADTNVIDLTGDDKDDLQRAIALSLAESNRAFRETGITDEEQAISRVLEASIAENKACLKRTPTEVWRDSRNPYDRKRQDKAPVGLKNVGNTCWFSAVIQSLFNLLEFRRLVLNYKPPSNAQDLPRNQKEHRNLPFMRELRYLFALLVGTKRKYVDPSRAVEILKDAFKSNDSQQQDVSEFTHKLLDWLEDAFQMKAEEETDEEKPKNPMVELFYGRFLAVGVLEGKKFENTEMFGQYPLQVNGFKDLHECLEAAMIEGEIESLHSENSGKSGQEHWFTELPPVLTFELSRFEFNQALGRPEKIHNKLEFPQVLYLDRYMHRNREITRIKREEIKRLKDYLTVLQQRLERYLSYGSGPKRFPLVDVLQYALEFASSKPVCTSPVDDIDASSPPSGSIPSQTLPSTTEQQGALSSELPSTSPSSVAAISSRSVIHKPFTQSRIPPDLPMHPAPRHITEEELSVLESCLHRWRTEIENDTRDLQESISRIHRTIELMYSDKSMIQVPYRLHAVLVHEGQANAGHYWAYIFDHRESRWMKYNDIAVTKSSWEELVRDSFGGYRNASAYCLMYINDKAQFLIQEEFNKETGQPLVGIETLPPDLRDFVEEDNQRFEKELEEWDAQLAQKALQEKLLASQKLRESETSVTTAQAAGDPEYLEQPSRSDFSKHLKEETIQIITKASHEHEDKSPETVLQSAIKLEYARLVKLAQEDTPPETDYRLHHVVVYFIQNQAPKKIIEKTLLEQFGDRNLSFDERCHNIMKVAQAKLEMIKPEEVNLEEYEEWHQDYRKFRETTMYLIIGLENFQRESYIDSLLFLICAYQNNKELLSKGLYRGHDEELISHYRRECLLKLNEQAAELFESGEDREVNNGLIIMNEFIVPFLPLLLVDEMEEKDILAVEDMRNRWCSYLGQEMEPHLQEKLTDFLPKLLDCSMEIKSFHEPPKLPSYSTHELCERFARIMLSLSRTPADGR
The gist of the method:
as §1

In assay [5] the target is T4, USP28 (UniProt Q96RU2).
T4 sequence (whole entry): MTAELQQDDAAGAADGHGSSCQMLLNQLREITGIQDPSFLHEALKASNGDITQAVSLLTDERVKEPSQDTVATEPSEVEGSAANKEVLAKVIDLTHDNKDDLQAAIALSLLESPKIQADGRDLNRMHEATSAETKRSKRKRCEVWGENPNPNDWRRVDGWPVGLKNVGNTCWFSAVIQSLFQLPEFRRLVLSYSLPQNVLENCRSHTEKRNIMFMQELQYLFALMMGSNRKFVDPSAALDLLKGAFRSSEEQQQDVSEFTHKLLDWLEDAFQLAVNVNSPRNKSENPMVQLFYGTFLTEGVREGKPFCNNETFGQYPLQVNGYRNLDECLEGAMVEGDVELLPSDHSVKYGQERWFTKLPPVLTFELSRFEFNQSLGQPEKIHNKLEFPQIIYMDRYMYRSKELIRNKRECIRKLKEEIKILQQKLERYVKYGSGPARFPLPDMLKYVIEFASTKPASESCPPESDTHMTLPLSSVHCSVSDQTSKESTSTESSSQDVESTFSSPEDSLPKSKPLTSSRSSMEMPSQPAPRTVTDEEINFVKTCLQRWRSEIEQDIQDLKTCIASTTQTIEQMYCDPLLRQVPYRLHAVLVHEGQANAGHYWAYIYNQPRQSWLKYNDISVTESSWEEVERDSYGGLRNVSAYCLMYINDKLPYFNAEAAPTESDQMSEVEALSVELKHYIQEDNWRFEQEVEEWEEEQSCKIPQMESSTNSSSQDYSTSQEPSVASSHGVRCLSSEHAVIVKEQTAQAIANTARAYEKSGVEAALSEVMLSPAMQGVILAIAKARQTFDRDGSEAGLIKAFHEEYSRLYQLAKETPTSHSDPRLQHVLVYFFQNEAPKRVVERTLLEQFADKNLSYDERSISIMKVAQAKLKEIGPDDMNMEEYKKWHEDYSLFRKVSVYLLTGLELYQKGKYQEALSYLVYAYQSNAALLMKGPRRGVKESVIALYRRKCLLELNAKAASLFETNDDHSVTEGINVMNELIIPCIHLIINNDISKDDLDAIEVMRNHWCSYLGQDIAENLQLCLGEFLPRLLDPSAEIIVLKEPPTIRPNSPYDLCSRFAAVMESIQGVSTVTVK
The method in brief: as §1

Here are results for 1 compound from the supplement of paper PMC11732987, “Enantioselective OTUD7B fragment discovery through chemoproteomics screening and high-throughput optimisation” (Communications Chemistry, 2025).

Structures are written as SMILES. A number with no mark means an inactive call.

Chain of USP24 (Q9UPU5 whole entry): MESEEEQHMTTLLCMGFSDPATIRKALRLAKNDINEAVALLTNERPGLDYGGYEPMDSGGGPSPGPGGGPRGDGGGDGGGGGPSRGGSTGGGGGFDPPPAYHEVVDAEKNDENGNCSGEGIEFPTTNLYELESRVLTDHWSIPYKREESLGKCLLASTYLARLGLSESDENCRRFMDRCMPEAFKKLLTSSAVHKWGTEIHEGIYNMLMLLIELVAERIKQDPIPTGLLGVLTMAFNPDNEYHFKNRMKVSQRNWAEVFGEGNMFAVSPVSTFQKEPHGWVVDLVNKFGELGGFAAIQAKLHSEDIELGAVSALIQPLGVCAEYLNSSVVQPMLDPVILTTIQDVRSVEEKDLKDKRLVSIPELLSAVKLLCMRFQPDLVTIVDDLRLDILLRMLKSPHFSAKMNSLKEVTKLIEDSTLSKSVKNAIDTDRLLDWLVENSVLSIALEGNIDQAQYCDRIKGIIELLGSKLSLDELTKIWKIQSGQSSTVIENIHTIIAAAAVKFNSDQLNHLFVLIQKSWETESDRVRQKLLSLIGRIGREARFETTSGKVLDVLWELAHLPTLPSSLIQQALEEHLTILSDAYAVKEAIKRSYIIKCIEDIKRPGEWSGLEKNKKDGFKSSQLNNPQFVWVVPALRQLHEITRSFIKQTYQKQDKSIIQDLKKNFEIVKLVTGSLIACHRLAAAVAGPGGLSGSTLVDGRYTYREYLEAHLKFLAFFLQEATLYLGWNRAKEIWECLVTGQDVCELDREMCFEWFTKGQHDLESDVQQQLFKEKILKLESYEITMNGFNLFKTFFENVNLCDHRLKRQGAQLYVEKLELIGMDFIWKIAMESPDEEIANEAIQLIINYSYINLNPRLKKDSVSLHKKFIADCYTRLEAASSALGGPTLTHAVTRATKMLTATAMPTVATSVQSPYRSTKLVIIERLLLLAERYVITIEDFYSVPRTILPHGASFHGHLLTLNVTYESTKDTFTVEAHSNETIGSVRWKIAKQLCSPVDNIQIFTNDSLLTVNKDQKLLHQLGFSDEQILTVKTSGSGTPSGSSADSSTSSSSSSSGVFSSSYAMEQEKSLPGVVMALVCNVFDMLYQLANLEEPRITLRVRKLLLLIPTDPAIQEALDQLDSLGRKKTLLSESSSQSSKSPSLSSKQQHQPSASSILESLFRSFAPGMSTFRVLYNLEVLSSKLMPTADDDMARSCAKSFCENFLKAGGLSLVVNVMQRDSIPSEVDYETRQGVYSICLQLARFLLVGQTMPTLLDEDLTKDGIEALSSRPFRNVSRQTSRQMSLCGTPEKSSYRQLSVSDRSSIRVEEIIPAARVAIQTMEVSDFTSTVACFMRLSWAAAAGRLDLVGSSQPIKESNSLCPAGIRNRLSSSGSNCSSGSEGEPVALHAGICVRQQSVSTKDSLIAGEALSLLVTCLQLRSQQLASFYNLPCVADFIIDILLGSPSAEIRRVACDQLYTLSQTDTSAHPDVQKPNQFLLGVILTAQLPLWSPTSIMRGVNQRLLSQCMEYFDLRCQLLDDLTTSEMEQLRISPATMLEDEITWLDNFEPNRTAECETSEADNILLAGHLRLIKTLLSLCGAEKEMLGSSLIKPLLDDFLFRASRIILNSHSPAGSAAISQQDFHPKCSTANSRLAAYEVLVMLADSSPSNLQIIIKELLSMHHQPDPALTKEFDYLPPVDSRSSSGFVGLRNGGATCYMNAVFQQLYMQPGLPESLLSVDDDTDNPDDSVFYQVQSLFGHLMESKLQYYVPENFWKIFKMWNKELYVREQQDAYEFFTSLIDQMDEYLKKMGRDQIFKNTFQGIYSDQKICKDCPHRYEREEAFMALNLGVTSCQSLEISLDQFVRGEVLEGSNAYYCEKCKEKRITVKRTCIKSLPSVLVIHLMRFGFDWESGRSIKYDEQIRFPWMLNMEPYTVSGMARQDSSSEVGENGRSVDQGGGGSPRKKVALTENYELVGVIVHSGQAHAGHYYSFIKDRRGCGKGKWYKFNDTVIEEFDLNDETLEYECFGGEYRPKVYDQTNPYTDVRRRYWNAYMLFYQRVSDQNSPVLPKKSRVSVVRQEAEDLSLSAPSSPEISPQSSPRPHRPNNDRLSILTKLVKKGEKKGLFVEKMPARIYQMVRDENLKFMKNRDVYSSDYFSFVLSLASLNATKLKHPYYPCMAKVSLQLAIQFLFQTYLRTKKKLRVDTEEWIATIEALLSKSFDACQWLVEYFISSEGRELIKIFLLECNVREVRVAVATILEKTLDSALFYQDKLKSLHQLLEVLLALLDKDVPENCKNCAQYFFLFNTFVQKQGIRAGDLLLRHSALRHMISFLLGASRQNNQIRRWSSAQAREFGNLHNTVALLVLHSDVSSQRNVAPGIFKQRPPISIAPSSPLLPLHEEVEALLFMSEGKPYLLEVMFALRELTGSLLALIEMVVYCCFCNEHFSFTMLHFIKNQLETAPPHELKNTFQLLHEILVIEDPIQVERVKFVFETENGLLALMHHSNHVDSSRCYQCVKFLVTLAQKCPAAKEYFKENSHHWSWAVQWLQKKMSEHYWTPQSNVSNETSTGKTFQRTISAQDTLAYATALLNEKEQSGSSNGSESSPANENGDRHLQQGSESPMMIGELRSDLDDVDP

As for `O=C(CCl)Nc1ccc(Cl)c(F)c1`, the “log2 ratio of Biotin-Ahx-Ub-VS probe labelling” value in assay [1] was -0.486; in assay [2] it was -0.253; in assay [3] it was -1.66 (active); in assay [4], -1.62 (active); in assay [5] it was -1.53 (active).
